# Experimental data published in PubChem BioAssay (EPA / NIEHS).
# Several values for one entry are separate records, joined by “and”; a condition that tells them apart may be missing. Equal values may be shown once. Records with an inconclusive call do not appear. A structure can be active in one record and inactive in another. Activity calls are given as the source filed them. How the source made its calls: active means hit-call score of the fitted dose curve at least 0.9, where 1 is the maximum; inconclusive means response in the unintended direction; inactive means score below 0.9.
# Molecular target: mouse Peroxisome Proliferator-activated Receptor gamma (PPARg), Pparg (gene 19016) (UniProt P37238)
# Sequence (P37238 whole entry, looked up): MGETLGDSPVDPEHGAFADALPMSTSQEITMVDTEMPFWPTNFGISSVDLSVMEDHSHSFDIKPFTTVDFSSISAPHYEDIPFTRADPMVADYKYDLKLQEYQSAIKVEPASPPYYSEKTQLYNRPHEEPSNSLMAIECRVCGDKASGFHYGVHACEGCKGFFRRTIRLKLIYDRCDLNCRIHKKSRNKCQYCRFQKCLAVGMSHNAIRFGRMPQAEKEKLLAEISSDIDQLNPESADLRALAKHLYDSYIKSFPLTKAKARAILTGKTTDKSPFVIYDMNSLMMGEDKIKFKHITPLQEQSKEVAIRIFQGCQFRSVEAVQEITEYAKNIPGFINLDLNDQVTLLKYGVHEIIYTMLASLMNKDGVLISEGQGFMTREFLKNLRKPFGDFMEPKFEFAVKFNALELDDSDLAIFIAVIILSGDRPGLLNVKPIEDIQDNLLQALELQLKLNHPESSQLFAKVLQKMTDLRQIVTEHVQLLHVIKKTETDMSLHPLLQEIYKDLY
# Experiment: ATG_mPPARg_XSP2: Attagene TRANS-FACTORIAL Multi-Species (XSP2) HepG2 Assay for mouse Peroxisome Proliferator-activated Receptor gamma (PPARg) (AID 2283830);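 further: hits are gains in reporter mRNA above DMSO so AC50 marks activation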
# Procedure: ATG_XSP2_multi-species_TRANS is a cell-based, multiplexed assay created by modifying the existing Attagene TRANS-FACTORIAL system to include a panel of nuclear receptors from some or all the following species: human (Homo sapiens), mouse (Mus musculus), frog (Xenopus laevis), zebrafish (Danio rerio), chicken (Gallus gallus), and turtle (Chrysemys picta). The […] format uses HepG2, a human liver cell line, with measurements taken at 24 hours after chemical dosing in a 24-well plate. Xsp2 included 3 nM 6-alpha-fluorotestosterone and 1.5 nM norgestrel to stimulate the androgen receptor.ATG_mPPARg_XSP2 is one of 29 assay components measured or calculated from the ATG_XSP2_multi-species_TRANS assay. It is designed to make measurements of mRNA induction, a form of inducible reporter, as detected with fluorescence intensity signals by Reverse transcription polymerase chain reaction (RT-PCR) and Capillary electrophoresis technology.The assay endpoint ATG_mPPARg_XSP2 was analyzed in the positive analysis fitting direction relative to DMSO as the negative control and baseline of activity. Using a type of inducible reporter, measures of mRNA for gain-of-signal activity can be used to understand the reporter gene at the transcription factor-level as they relate to the gene PPARg. Furthermore, this assay endpoint can be referred to as a primary readout, because this assay has produced multiple assay endpoints where this one serves a reporter gene function. To generalize the intended target to other relatable targets, this assay endpoint is annotated to the nuclear receptor intended target family, where the subfamily is non-steroidal.
# Human liver HepG2 cells are transiently transfected with multiple reporter transcription units (MRTUs) in 6-well plates using FuGene 6 reagent (Roche; 3 ml FuGene/1 mg DNA). The MRTU constructs are regulated by a cis-regulating element (promoter). […] A major difference between the CIS and TRANS system is that in CIS activities of endogenous TFs are measured, whereas the TRANS assay evaluates changes in activities of exogenous, chimeric NR-Gal4 proteins. […] At the end of 24 hour incubation, total RNA was isolated using TriZol reagent (Invitrogen). The isolated RNA is then reverse-transcribed using oligo(dT) primer and Mo-MLV reverse transcriptase (Invitrogen) with DNAse I (Ambion) treatment for 30 min. The one-tenth of the produced cDNA was amplified by PCR using Taq DNA polymerase (Invitrogen) and two reporter sequence-specific primers. The PCR products were fluorescently labeled by primer extension with 6-arboxyfluorescein (6-FAM) 5'-labeled reporter sequence-specific primer (2 min at 95 C, 20 s at 68 C and 10 min at 72 C) and these products were digested with 5U of HpaI (New England Biolabs) for 2h at 37 C. The fragments were purified using Qiaquick PCR columns (Qiagen), analyzed on an ABI 3130xL genetic analyzer (Applied Biosystems) with peak positions identified by using a set of X-rhodamine (ROX)-labeled MapMarker1000 molecular weight standards (BioVentures). The raw capillary electrophoresis data was processed using Attagraph software (Attagene).
SMILES,AC50,outcome
Cc1cc(-c2ccc(N)c(C)c2)ccc1N,27.7 µM (active) and 55.5 µM (active),inactive
c1cc2ccc3cccc4ccc(c1)c2c34,27.9 µM (active),inactive
Oc1ccc(C(c2ccc(O)cc2)(C(F)(F)F)C(F)(F)F)cc1,33.4 µM (active),inactive
CC(c1ccc(O)cc1)(c1ccc(O)cc1)c1ccc(O)cc1,–,inactive
CCOC(=O)C(O)(c1ccc(Cl)cc1)c1ccc(Cl)cc1,10.6 µM (active) and 22.3 µM (active),–
Clc1ccc(C(c2ccccc2Cl)C(Cl)(Cl)Cl)cc1 (stereo unspecified),–,inactive
ClC(Cl)=C(c1ccc(Cl)cc1)c1ccc(Cl)cc1,–,inactive
CC(C)(c1ccccc1)c1ccc(O)cc1,–,inactive
